# Data: PubChem BioAssay
# The source made the active and inactive calls. Rule as the data show it, unless noted: active = inhibition above about 80%; inactive = the rest.
# Columns and labels:
# [1] = P. berghei load reduction in hepatocytes – cell-based, HepG2, luciferase luminescence, HepG2 viability, primary screen (AID 624349; in the data active = parasite load remaining mostly below about 12%, no sharp cut-off; inactive = mostly above about 10%;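 also: 100% = mean of DMSO negative control wells on the same plate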); conditions: P. berghei liver stage in HepG2, luciferase luminescence, concentration not given here; parasite load remaining: stronger effect = lower value; viability: measured here: HepG2 viability without parasites
# [2] = test system: Aerobactin synthetase IucA (Klebsiella pneumoniae); test: inhibition of K. pneumoniae IucA enzyme – biochemical, Tocris library, absorbance (AID 1345561; call rule not given here;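 also: 100% = enzyme without compound and 0% = no enzyme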); conditions: purified IucA enzyme assay, absorbance (OD) read-out; stronger effect = lower value;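 tested at 8 µM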
# [3] = galactose survival enhancers in mitochondrial complex I cybrids – cell-based, galactose medium, ATP luminescence, primary screen (AID 1645843;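 active = z-score of at least 1.8 in each of two replicates, scored against plate mean and spread of sample wells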;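 also: positive z means more ATP and so rescue of galactose-driven cybrid death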); conditions: complex I mutant cybrid cells, 72 h, stronger effect = higher value
# [4] = test system: Hepatitis C virus NS3 helicase; test: blockers of NS3h binding to ssDNA – biochemical, fluorescence polarization, LOPAC1280 library, primary screen (AID 687035; in the data active = inhibition above about 37%); conditions: Purified HCV NS3 helicase, Cy5-dT15 ssDNA binding fluorescence polarization; stronger effect = higher value; concentration not given here
# [5] = compounds altering Cy5-DNA-NS3h complex signal – biochemical, LOPAC1280, artefact control for HCV NS3 helicase inhibitor project (AID 687037; call rule not given here); conditions: Cy5-DNA-NS3h complex fluorescence interference counterscreen
# [6] = liver-stage malaria parasite load reduction – cell-based, known kinase inhibitor set, luminescence, hepatoma host viability (AID 624392; call rule not given here;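 also: infected cells incubated roughly two days before readout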); conditions: Plasmodium liver stage in hepatoma cells, luciferase luminescence, concentration not given here; liver cell % of control: measured here: host liver cell viability; parasite % of control: stronger effect = lower value
# [7] = blockers of cellular phospholipid synthesis – cell-based, LOPAC library, screen 4, primary screen (AID 1347384; call rule not given here); conditions: animal cells, phospholipid biosynthesis inhibition screen; at 10 µM
# [8] = growth inhibition, single agents and combos, LFS_MB_1R, cell-based, cisplatin or BGB combos, synergistic combos for chromothripsis tumors (AID 1671452); conditions: LFS_MB_1R medulloblastoma cells, stronger effect = higher value;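 also: cells exposed for 96 hours before readout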
# [9] = growth inhibition, single agents and combos, CRL2098, cell-based, BGB or cisplatin IC20 combos, synergistic combos for chromothripsis tumors (AID 1671454); conditions: CRL2098 osteosarcoma cells, drug combinations, stronger effect = higher value;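 also: cells exposed for 96 h before readout; 0% = vehicle DMSO and 100% = killing by high DMSO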
# [10] = growth inhibition, single agents and combos, HD-MB03, cell-based, BGB or cisplatin IC20 combos, synergistic combos for chromothripsis tumors (AID 1671455; in the data active = inhibition above about 83%;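 also: 0% = vehicle DMSO and 100% = high DMSO as cytotoxic control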); conditions: HD-MB03 medulloblastoma cells, stronger effect = higher value
# [11] = growth inhibition, single agents and combos, UWB1.289, cell-based, BGB or cisplatin combos, synergistic combos for chromothripsis tumors (AID 1671456); conditions: UWB1.289 ovarian carcinoma cells, stronger effect = higher value;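 also: cells exposed to compound for four days; 0% = vehicle DMSO and 100% = killing by high DMSO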
# [12] = growth inhibition, single agents and combos, LFS_MB_2R, cell-based, cisplatin combos, synergistic combos for chromothripsis tumors (AID 1671457); conditions: LFS_MB_2R medulloblastoma cells, stronger effect = higher value;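 also: cells exposed to compound for four days before readout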
# [13] = UWB1.289_BRCA1 ovarian cancer growth, cell-based, BGB or cisplatin combinations (AID 1671459); conditions: UWB1.289 BRCA1 ovarian carcinoma, drug combinations, stronger effect = higher value
# [14] = drug combination toxicity in non-malignant astrocytes – cell-based, BGB or cisplatin IC20 combos, cytotoxicity control for chromothriptic childhood tumor combination screen (AID 1671460); conditions: Human astrocytes, viability inhibition, drug combinations, at 0.5 µM, stronger effect = higher value;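 also: cells exposed to compounds for 96 hours before viability readout; 0% = vehicle and 100% = killing control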
# [15] = CRL1545 cell growth, single agent and combined, cisplatin and BGB IC20 combos (AID 1671464); conditions: CRL1545 osteosarcoma cells, stronger effect = higher value;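 also: cells exposed to compound for 96 hours before readout; 0% = vehicle DMSO and 100% = high DMSO killing control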
# [16] = measured here: combination with BGB IC40, at 0.05 µM
# [17] = measured here: combination with cisplatin, at 0.5 µM
# [18] = measured here: combination with cisplatin, at 5 µM
# [19] = measured here: combination with BGB at IC20, at 0.5 µM
# [20] = measured here: combination with cisplatin at IC20, at 0.5 µM
# [21] = measured here: combo with BGB at IC20, at 0.5 µM
# [22] = measured here: combo with cisplatin at IC20, at 0.5 µM
# [23] = measured here: inhibition with BGB combination, at 0.05 µM
# [24] = measured here: inhibition with cisplatin combination, at 0.05 µM
# [25] = BGB combination, concentration series, at 5 µM
# [26] = cisplatin combination, concentration series, at 5 µM
# [27] = measured here: combo with BGB IC20
# [28] = measured here: combo with cisplatin IC20
# [29] = measured here: with BGB IC20 combination, at 0.5 µM
# [30] = measured here: with cisplatin IC20 combination, at 0.5 µM
smiles,measurement,setting,value
c1ccc(-c2n[nH]c3c2oc2ccccc23)cc1,parasite load remaining,[1],24.1% (inactive)
same,viability,[1],103%
same,remaining activity,[2],98.7% (inactive)
same,z-score,[3],0.045 (inactive)
CN(C)C(=O)n1nnnc1Cc1ccc(-c2ccccc2)cc1,inhibition,[4],-2% (inactive)
same,fluorescence ratio (interference),[5],1 (inactive)
same,remaining activity,[2],82% (inactive)
same,z-score,[3],-0.57 (inactive)
COc1ccc(OC)c2c(=S)c3ccccc3[nH]c12,parasite load remaining,[1],32.4% (inactive)
same,viability,[1],149%
same,liver cell % of control,[6],97.2%
same,parasite % of control,[6],125% (inactive)
same,remaining activity,[2],86.6% (inactive)
same,z-score,[3],0.325 (inactive)
CCOC(=O)C12CC1/C(=N\O)c1ccccc1O2 (stereo unspecified),inhibition,[4],0% (inactive)
same,fluorescence ratio (interference),[5],1 (inactive)
same,remaining activity,[2],109% (inactive)
same,z-score,[3],-0.07 (inactive)
COc1cc2ncnc(Nc3ccc(Oc4ccccc4)cc3)c2cc1OC,parasite load remaining,[1],30.7% (inactive)
same,viability,[1],67.6%
same,remaining activity,[2],104% (inactive)
same,z-score,[3],0.48 (inactive)
O=c1cc(N2CCNCC2)oc2c(-c3ccccc3)cccc12,parasite load remaining,[1],25.4% (inactive)
same,viability,[1],90.4%
same,remaining activity,[2],83.1% (inactive)
same,z-score,[3],1.52 (inactive)
COc1cc2nc(N3CCCN(C)CC3)nc(NC3CCN(Cc4ccccc4)CC3)c2cc1OC,inhibition,[4],3% (inactive)
same,fluorescence ratio (interference),[5],1 (inactive)
same,outcome,[7],inactive
same,z-score,[3],-1.38 (inactive)
CS(=O)(=O)c1cccc(CNc2nc(Nc3ccc4c(c3)CCC(=O)N4)ncc2C(F)(F)F)c1,outcome,[7],inactive
same,z-score,[3],-0.545 (inactive)
O=c1cc(N2CCOCC2)oc2c(-c3cccc4c3sc3ccccc34)cccc12,inhibition,[8]; at 0.5 µM,-39.7% (inactive)
same,inhibition,[8]; [16],-46.9%
same,inhibition,[8]; [17],-75.1%
same,inhibition,[8]; [18],-3.55%
same,inhibition,[9]; at 0.5 µM,-62.4% (inactive)
same,inhibition,[9]; [19],-46.6%
same,inhibition,[9]; [20],-92%
same,inhibition,[10]; at 0.5 µM,0.79% (inactive)
same,inhibition,[10]; [21],-1.46%
same,inhibition,[10]; [22],11.5%
same,inhibition,[11]; at 0.5 µM,-12.2% (inactive)
same,inhibition,[11]; [23],-24%
same,inhibition,[11]; [24],-24.1%
same,inhibition,[12]; at 0.5 µM,-22.4% (inactive)
same,inhibition,[12]; [17],-18.6%
same,inhibition,[12]; [18],-3.32%
same,inhibition,[13]; [25],44.6%
same,inhibition,[13]; at 0.5 µM,-11.7% (inactive)
same,inhibition,[13]; [26],12.1%
same,inhibition,[14],9.11% (inactive)
same,inhibition,[14]; [27],7.86%
same,inhibition,[14]; [28],13%
same,inhibition,[15]; at 0.5 µM,17.1% (inactive)
same,inhibition,[15]; [29],-25.4%
same,inhibition,[15]; [30],37.3%
same,inhibition,"[15]; single agent, at 0.05 µM",-18.4%
same,inhibition,"[15]; single agent, at 5 µM",-71.2%
Nc1ncnc2c1c(-c1cnc3[nH]ccc3c1)nn2C1CCCC1,inhibition,[8]; at 0.5 µM,-19.1% (inactive)
same,inhibition,[8]; [16],-13.7%
same,inhibition,[8]; [17],-26.5%
same,inhibition,[8]; [18],69.1%
same,inhibition,[9]; at 0.5 µM,25.4% (inactive)
same,inhibition,[9]; [19],3.06%
same,inhibition,[9]; [20],36.8%
same,inhibition,[10]; at 0.5 µM,28.9% (inactive)
same,inhibition,[10]; [21],13%
same,inhibition,[10]; [22],41.5%
same,inhibition,[11]; at 0.5 µM,28.7% (inactive)
same,inhibition,[11]; [23],-4.92%
same,inhibition,[11]; [24],-7.06%
same,inhibition,[12]; at 0.5 µM,-21.4% (inactive)
same,inhibition,[12]; [17],-27.2%
same,inhibition,[12]; [18],59%
same,inhibition,[13]; [25],98.9%
same,inhibition,[13]; at 0.5 µM,22.9% (inactive)
same,inhibition,[13]; [26],106%
same,inhibition,[14],53.4% (inactive)
same,inhibition,[14]; [27],55.9%
same,inhibition,[14]; [28],46%
same,inhibition,[15]; at 0.5 µM,-8.52% (inactive)
same,inhibition,[15]; [29],-19%
same,inhibition,[15]; [30],-4.93%
same,inhibition,"[15]; single agent, at 0.05 µM",-24.4%
same,inhibition,"[15]; single agent, at 5 µM",98.2%
